Assay [1] in a line: Caspase-3/7 induction in HepG2 cells by small molecules, qHTS assay (AID 1346978). Also: nearly all actives have a fitted effect of over 15% in size. Also: potency is read from the fitted curve at half-maximal effect. As to caspase activation: % is scaled to controls: 0 for no effect and ±100 for the full control effect. The method, boiled down:
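Wild-type HepG2 cells (2,000/well) were settled 5 h at 37 C, 5% CO2, then exposed to compounds in DMSO for 17 h. Caspase-3/7 activity was read by luminescence 30 min after adding Caspase-Glo 3/7 reagent at room temperature.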

The nature of assay [2]: Caspase-3/7 induction in CHO-K1 cells by small molecules, qHTS cell viability counter screen (AID 1346979). Also: nearly all actives have a fitted effect of over 35% in size. Also: potency is read from the fitted curve at half-maximal effect. The method, boiled down:
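Cytotoxicity counter screen: CellTiter-Fluor added to compound-treated wild-type CHO-K1 cells at 16 h (37C, 5% CO2), fluorescence measured 1 h later; same wells as caspase-3/7 measurement.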
For orientation: In qHTS, concentration-response curves come from the screen itself.

Assay [3] can be described thus: Caspase-3/7 induction in CHO-K1 cells by small molecules, qHTS assay (AID 1346980). Also: nearly all actives have a fitted effect of over 15% in size. Also: potency is read from the fitted curve at half-maximal effect. As to caspase-3/7 activation: % is scaled to controls: 0 for no effect and ±100 for the full control effect. The method, boiled down:
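Wild-type cells were seeded at 1,500 per well and settled 5 hr at 37 C, 5% CO2, then exposed to DMSO-dissolved compounds for 17 hr. Caspase-Glo 3/7 reagent was added, and luminescence was read after 30min at room temperature.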

Assay [4] has as its target Nuclear receptor subfamily 1 group I member 2 (Homo sapiens) (UniProt O75469). The assay is described as follows: Human pregnane X receptor (PXR) small molecule agonists, qHTS assay (AID 1346982). Also: nearly all actives have a fitted effect of over 35% in size. Also: potency is read from the fitted curve at half-maximal effect. As to activation: % is scaled to controls: 0 for no effect and ±100 for the full control effect. The method, boiled down: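 After plating in 5% charcoal-stripped FBS and a 5 hr rest, PXR-Luc HepG2 cells received compounds in DMSO. Following 24 hr at 37 C, ONE-Glo was added and light output read.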

Assay [5] concerns the target Cytochrome P450 2D6 (Homo sapiens) (UniProt P10635). Nature of the assay: Cytochrome P450 Family 2 Subfamily D Member 6 (CYP2D6) small molecule antagonists: luciferase reporter qHTS assay (AID 1671196). Also: nearly all actives have a fitted effect of over 50% in size. Also: potency is read from the fitted curve at half-maximal effect. In outline: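 Quantitative HTS of Tox21 chemicals against CYP2D6 using a luminescent proluciferin substrate. After NADPH addition, 1 h room-temperature reaction; luminescence recorded 20 min post detection reagent.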

Assay [6] concerns the target Cytochrome P450 2C19 (Homo sapiens) (UniProt P33261). The assay is described as follows: Cytochrome P450 Family 2 Subfamily C Member 19 (CYP2C19) small molecule antagonists: luciferase reporter qHTS assay (AID 1671197). Also: nearly all actives have a fitted effect of over 65% in size. Also: potency is read from the fitted curve at half-maximal effect. In outline: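 Enzyme-substrate mix with proluciferin substrate (P450-Glo CYP2C19 system) preincubated with compounds 10 min at room temperature; NADPH regeneration solution added, 37C for 1 h; detection reagent stops reaction, luminescence read after 20 min. Ketoconazole positive control.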
A general note: A reporter such as luciferase makes a cellular process visible.

Assay [7] is described as follows: Caspase-3/7 induction in HepG2 cells by small molecules, qHTS cell viability counter screen (AID 1346981). Also: nearly all actives have a fitted effect of over 30% in size. Also: potency is read from the fitted curve at half-maximal effect. In outline:
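The parent HepG2 line is plated at 2,000 cells per well and rested 5 hr before compound pinning from DMSO stocks. Following a 16-hr treatment at 37 C, a fluorogenic live-cell substrate (CellTiter-Fluor) reports viability after 1 hr.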

Assay [8] has as its target Nuclear receptor subfamily 1 group I member 2 (Rattus norvegicus) (UniProt Q9R1A7). Nature of the assay: Rat pregnane X receptor (rPXR) activation by small molecules, qHTS assay (AID 1346983). Also: % is scaled to controls: 0 for no effect and ±100 for the full control effect; nearly all actives have a fitted effect of over 20% in size. To be noted: rPXR luciferase reporter cells, One-Glo luminescence, 24 h; max activation: stronger effect = higher value. In outline:
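Cell-based rPXR luciferase reporter assay, 2,000 cells per well, rested 5hr at 37 C before compound addition in DMSO, then 24 hr at 37 C. One-Glo reagent was added and luminescence read after 30 min at room temperature.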

Assay [9] has as its target Nuclear receptor subfamily 1 group I member 2 (Homo sapiens) (UniProt O75469). Nature of the assay: CYP3A4 induction through human pregnane X receptor (PXR) by small molecules, qHTS assay (AID 1346984). Also: potency is read from the fitted curve at half-maximal effect; nearly all actives have a fitted effect of over 40% in size. The method, boiled down: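 Human PXR activation is tracked via CYP3A4 promoter-luciferase in DPX-2 (HepG2) cells. Compounds treat cells for 24hr at 37C, and luminescence is read after One-Glo.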

Several values for one entry are separate records, joined by “and”; a condition that tells them apart may be missing. Equal values may be shown once. Results filed as inconclusive are left out. Some compounds were tested as several samples or in several runs, with calls that do not always agree. Activity calls are given as the source filed them. Calls follow the shape of the dose curve; as a rule, active = well fitted curve in the direction sought with a large enough effect in the repeat runs; inconclusive = weak or mixed curves; inactive = no such curve, though single readings can be large; an effect the other way counts as inactive or inconclusive.

Nuclear receptor subfamily 1 group I member 2 (Homo sapiens), sequence (O75469 whole entry, looked up): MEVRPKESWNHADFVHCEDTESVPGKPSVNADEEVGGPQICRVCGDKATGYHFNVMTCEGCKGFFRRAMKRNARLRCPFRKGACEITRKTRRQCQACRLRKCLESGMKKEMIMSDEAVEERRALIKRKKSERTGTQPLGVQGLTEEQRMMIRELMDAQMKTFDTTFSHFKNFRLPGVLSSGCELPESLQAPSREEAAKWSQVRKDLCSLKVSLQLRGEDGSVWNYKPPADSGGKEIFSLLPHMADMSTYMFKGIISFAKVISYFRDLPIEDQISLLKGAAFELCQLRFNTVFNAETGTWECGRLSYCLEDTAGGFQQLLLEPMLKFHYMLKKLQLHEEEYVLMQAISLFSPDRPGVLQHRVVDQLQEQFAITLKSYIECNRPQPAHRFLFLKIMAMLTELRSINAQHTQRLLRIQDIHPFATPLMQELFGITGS
Nuclear receptor subfamily 1 group I member 2 (Rattus norvegicus), sequence (Q9R1A7 whole entry, looked up): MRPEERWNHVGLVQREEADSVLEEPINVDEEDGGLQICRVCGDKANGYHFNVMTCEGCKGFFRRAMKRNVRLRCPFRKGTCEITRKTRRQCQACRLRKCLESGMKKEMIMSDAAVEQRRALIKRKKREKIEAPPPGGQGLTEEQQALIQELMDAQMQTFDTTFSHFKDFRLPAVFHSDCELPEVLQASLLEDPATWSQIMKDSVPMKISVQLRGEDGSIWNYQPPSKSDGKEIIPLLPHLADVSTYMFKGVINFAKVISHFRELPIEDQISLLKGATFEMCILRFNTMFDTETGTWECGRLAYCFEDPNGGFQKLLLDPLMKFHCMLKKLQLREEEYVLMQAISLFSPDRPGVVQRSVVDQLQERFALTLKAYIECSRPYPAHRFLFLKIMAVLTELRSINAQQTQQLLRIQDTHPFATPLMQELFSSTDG
Cytochrome P450 2C19 (Homo sapiens), sequence (P33261 whole entry, looked up): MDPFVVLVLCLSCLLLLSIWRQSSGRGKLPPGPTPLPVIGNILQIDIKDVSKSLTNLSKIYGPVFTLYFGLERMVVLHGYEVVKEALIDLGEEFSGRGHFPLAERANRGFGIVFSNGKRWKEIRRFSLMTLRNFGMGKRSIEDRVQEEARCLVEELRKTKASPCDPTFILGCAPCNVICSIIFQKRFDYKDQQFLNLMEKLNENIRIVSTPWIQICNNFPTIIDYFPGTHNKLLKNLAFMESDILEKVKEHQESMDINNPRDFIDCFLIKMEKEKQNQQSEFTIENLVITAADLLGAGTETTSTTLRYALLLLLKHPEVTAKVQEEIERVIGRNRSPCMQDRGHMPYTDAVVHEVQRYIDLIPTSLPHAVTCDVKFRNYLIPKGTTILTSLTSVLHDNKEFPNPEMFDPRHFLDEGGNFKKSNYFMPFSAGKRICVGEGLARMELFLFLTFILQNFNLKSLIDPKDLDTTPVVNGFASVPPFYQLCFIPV
Cytochrome P450 2D6 (Homo sapiens), sequence (P10635 whole entry, looked up): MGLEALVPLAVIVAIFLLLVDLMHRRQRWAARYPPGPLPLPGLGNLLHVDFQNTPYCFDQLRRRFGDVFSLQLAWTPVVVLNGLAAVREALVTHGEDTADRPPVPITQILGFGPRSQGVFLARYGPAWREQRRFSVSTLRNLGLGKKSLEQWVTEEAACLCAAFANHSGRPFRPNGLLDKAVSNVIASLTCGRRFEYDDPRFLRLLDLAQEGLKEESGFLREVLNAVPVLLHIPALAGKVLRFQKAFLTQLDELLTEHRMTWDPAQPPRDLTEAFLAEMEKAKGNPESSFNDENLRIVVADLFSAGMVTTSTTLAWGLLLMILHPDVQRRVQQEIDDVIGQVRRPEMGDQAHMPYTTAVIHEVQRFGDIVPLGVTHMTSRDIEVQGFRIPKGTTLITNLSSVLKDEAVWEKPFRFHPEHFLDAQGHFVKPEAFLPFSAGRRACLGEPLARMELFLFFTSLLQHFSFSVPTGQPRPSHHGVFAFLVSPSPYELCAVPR

With `NC1CCCCC1`, the Potency result in [1], in assay [2], in assay [3], in [4] and in assay [5] was “inactive” in each case. For the same compound, in assay [6], the Potency is 35.8 µM (active) and inactive.
For the compound `COc1cccc(O)c1O`, the Potency entry in assay [1] and in assay [3] was “inactive” throughout. The Potency in assay [2] is 63.5 µM (active); in assay [4], 25.3 µM (active); in assay [6] it was 58.6 µM (active).
`Nc1ccc([N+](=O)[O-])cc1O`: the Potency result in [1] and in [3] was “inactive” each time. The Potency is 40.9 µM (active) in [2], 61.1 µM (active) in assay [4] and 6.33 µM (active) in assay [6].
`COc1ccc(CN(CCN(C)C)c2ccccn2)cc1`: the Potency result in [1], in assay [2], in [3] and in assay [4] was “inactive” each time. Besides, the Potency in assay [6] was 9.94 µM (active) and 32.8 µM (active) and 21.9 µM (active).
Consider `CN[C@H]1CC[C@@H](c2ccc(Cl)c(Cl)c2)c2ccccc21`, for which the Potency in assay [1] is 13.3 µM (active); in [2], 29.8 µM (active); in assay [7], 29.8 µM (active); in [5], 1.55 µM (active); in assay [6], 3.89 µM (active). In addition, in assay [8], the max activation was 8.99% (inactive).
As for `C1=CC2C3C=CC(C3)C2C1` (stereo unspecified), the Potency result in assay [1], in assay [2], in assay [3] and in assay [6] was “inactive” throughout. The Potency in [5] was 6.99 µM (active).
For the compound `CC/C(=C(\c1ccccc1)c1ccc(OCCN(C)C)cc1)c1ccccc1`, the Potency in assay [1] was 27.5 µM (active) and 54.4 µM (active) and 61.1 µM (active); in assay [2], 54.4 µM (active) [middle of 4 runs]; in assay [3], 24.5 µM (active) and inactive. The max activation in assay [8] is -0.827% (inactive).
For the compound `NC(=O)n1c(O)c(C(=O)c2cccs2)c2cc(Cl)ccc21`, the Potency result in [1], in [3] and in assay [5] was “inactive” throughout. Further, the max activation in [8] is 4.95% (inactive). Besides, in assay [9], the Potency was 28.2 µM (active).
On to `Cc1ncc([N+](=O)[O-])n1C`, for which the Potency entry in assay [1], in assay [2], in assay [3], in assay [4], in [5] and in assay [6] was “inactive” in each case.
For the compound `CC(C)C(=O)Nc1ccc([N+](=O)[O-])c(C(F)(F)F)c1`, the Potency result in assay [1] and in assay [3] was “inactive” throughout. For the same compound, the Potency is 44.5 µM (active) and 54.5 µM (active) and 26.6 µM (active) in assay [2]; 35.4 µM (active) and 34.4 µM (active) and 29.8 µM (active) in [4]; 36.6 µM (active) and 63.3 µM (active) in assay [5]; 18.3 µM (active) and 22.4 µM (active) and 7.76 µM (active) in [6].
In the case of `O=c1[nH]cc(F)c(=O)[nH]1`, the Potency result in [1], in assay [3] and in assay [7] was “inactive” throughout. Further, the Potency is 31.8 µM (active) and 24.9 µM (active) and inactive in assay [4]; “inactive and 34.7 µM (active)” in assay [5]; 20.8 µM (active) and inactive in assay [6].
As to `Nc1c2c(nc3ccccc13)CCCC2`, the Potency entry in assay [1], in assay [2] and in [3] was “inactive” in each case. The Potency in assay [4] is 48.6 µM (active) and 38.6 µM (active) and inactive; in assay [5] it was 3.56 µM (active) and 11.2 µM (active) and 11 µM (active); in [6], 39.9 µM (active) and inactive.
`Nc1ccc2c(c1)CN1C(=O)c3ccccc3C1=N2`: in assay [1], the caspase activation was -14.3% [at 19 µM] (inactive). Moreover, the caspase-3/7 activation in assay [3] was -7.02% [at 19 µM] (inactive). In addition, the Potency in [4] is 0.073 µM (active); in assay [5], 6.01 µM (active); in assay [6], 3.01 µM (active).
As to `CC(=O)Nc1c(I)c(NC(C)=O)c(I)c(C(=O)O)c1I`, the Potency entry in assay [1], in [2], in assay [3] and in assay [5] was “inactive” in each case. Further, the Potency in [4] is 24.3 µM (active) and inactive; in assay [6], “inactive and 79.6 µM (active)”.
